# Test results from PMC5515408, “Sequence-specific DNA binding by MYC/MAX to low-affinity non-E-box motifs”.
# Over roughly 5,000 sequences, “log2 normalized fluorescence” has its median near 0.089; the highest 2% begin near 0.81. For the sample, the highest values were picked, then their nearest neighbours and some sequences at random.
# Molecular target: MYC (p64);MAX (p21), in MYC:MAX (human;human, UniProt P01106-1;P61244-2 1-439;1-151, |)
# Assay: protein-binding microarray (anti-MAX antibody); PBM: 15 mM Tris-HCl pH 7.5, 100 mM KCl, 0.075% NP40, 7.5 mM beta-mercaptoethanol, 375 ng/ul BSA, 8 ng/ul poly(dA-dT):(dA-dT), 550 ng complex, 60 min, room tempe; high values mean tight binding
# Details: protein: recombinant;recombinant; tags: 6xHis;6xHis; copies: 1;1; label: 3' end of printed strand (linker) attached to glass slide; dsDNA, one strand shown
# Method in brief: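 For each of ~5000 unique double-stranded 12-nt sequences, spotted in triplicate on a custom Agilent glass array, binding of His-tagged human MYC:MAX or MAX:MAX dimers is reported as log2 normalized fluorescence. The dimers (550 ng, E. coli-expressed) were incubated for 60 min at room temperature in Tris-KCl buffer, pH 7.5, with NP40, BSA and poly(dA-dT) competitor. Detection used anti-MAX and secondary antibodies with a 543 nm scan.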
# MYC (p64);MAX (p21), in MYC:MAX, sequence (P01106 16-454, chain 1 of 2): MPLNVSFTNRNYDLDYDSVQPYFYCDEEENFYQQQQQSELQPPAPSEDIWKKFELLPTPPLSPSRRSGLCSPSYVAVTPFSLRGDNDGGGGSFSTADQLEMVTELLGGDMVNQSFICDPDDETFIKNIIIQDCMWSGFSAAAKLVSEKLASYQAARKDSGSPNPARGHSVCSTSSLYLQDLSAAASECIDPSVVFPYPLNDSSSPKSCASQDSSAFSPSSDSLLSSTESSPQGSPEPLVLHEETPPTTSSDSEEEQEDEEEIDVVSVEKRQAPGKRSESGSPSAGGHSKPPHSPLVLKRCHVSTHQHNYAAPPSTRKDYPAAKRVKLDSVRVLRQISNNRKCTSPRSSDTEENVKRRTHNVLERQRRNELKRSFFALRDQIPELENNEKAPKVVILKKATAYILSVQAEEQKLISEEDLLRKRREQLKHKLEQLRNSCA
# MYC (p64);MAX (p21), in MYC:MAX, sequence (P61244 other isoform, or with tags, fused parts or gaps |, chain 2 of 2): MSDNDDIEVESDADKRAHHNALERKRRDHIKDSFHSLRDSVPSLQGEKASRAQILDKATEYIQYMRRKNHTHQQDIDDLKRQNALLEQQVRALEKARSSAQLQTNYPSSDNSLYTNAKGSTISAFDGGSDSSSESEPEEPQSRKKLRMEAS
row,Sequence,binding signal
1,CCGGCCGCCACGTAGTATTAATAGCTAAGATTACTATATCGACG,0.312 log2 normalized fluorescence
2,CCGGCTGACACGTGCCGTTAATAGCTAAGATTACTATATCGACG,0.783 log2 normalized fluorescence
3,CCGGCTGACGCGGAGTATTAATAGCTAAGATTACTATATCGACG,0.127 log2 normalized fluorescence
4,CCGGCTGACGGATGGTATTAATAGCTAAGATTACTATATCGACG,0.302 log2 normalized fluorescence
5,CCGGCTGCGACGTGGTATTAATAGCTAAGATTACTATATCGACG,0.41 log2 normalized fluorescence
6,CCGGCCAACACGTGGTATTAATAGCTAAGATTACTATATCGACG,0.937 log2 normalized fluorescence
7,CCGGCTGACACGACATATTAATAGCTAAGATTACTATATCGACG,0.459 log2 normalized fluorescence
8,CCGGCTGAGTCGGGGTATTAATAGCTAAGATTACTATATCGACG,0.126 log2 normalized fluorescence
9,CCGGCTGAGAGACGGTATTAATAGCTAAGATTACTATATCGACG,-0.00994 log2 normalized fluorescence
10,CCGGCTGACACGTGAGCTTAATAGCTAAGATTACTATATCGACG,0.713 log2 normalized fluorescence
11,CCGGCTGACTCTTGGTATTAATAGCTAAGATTACTATATCGACG,0.16 log2 normalized fluorescence
12,CCGGCGGACACGTCGTATTAATAGCTAAGATTACTATATCGACG,0.287 log2 normalized fluorescence
13,CCGGCTTGCACTTGGTATTAATAGCTAAGATTACTATATCGACG,0.318 log2 normalized fluorescence
14,CCGGCAGAAACGTGTTATTAATAGCTAAGATTACTATATCGACG,0.573 log2 normalized fluorescence
15,CCGGCTGGAACGTGGTATTAATAGCTAAGATTACTATATCGACG,0.66 log2 normalized fluorescence
16,CCGGCTGAATTCCCGTATTAATAGCTAAGATTACTATATCGACG,0.003 log2 normalized fluorescence
17,CCGGCTTACATGTGGTATTAATAGCTAAGATTACTATATCGACG,0.625 log2 normalized fluorescence
18,CCGGCCGACATGTAGTATTAATAGCTAAGATTACTATATCGACG,0.368 log2 normalized fluorescence
19,CCGGCTGACACGTGCCTTTAATAGCTAAGATTACTATATCGACG,0.722 log2 normalized fluorescence
20,CCGGCTGAGATGCTGTATTAATAGCTAAGATTACTATATCGACG,-0.0512 log2 normalized fluorescence
21,CCGGCAGTCACATGGTATTAATAGCTAAGATTACTATATCGACG,0.995 log2 normalized fluorescence
22,CCGGCCGACACGTGCTATTAATAGCTAAGATTACTATATCGACG,0.722 log2 normalized fluorescence
23,CCGGCTGAAGAGGGGTATTAATAGCTAAGATTACTATATCGACG,0.288 log2 normalized fluorescence
24,CCGGCCCTCACGTGGTATTAATAGCTAAGATTACTATATCGACG,0.828 log2 normalized fluorescence
25,CCGGCTGAAACGTGGTCTTAATAGCTAAGATTACTATATCGACG,0.74 log2 normalized fluorescence
26,CCGGCTGCCACGTGGAATTAATAGCTAAGATTACTATATCGACG,0.873 log2 normalized fluorescence

row,Sequence,binding signal
1,CCGGCGGACACGTGTGATTAATAGCTAAGATTACTATATCGACG,0.779 log2 normalized fluorescence
2,CCGGCGTACACGTGGTCTTAATAGCTAAGATTACTATATCGACG,0.89 log2 normalized fluorescence
3,CCGGCTGACGACACGTATTAATAGCTAAGATTACTATATCGACG,0.2 log2 normalized fluorescence
4,CCGGCGACCACGTGGTATTAATAGCTAAGATTACTATATCGACG,0.741 log2 normalized fluorescence
5,CCGGCCGACATGTGGTATTAATAGCTAAGATTACTATATCGACG,0.663 log2 normalized fluorescence
6,CCGGCTGACACGTGATTTTAATAGCTAAGATTACTATATCGACG,0.626 log2 normalized fluorescence
7,CCGGCTGACACATGGTTTTAATAGCTAAGATTACTATATCGACG,0.817 log2 normalized fluorescence
8,CCGGCAAACACGTGGTATTAATAGCTAAGATTACTATATCGACG,1.02 log2 normalized fluorescence
9,CCGGCTAACACGTGGTTTTAATAGCTAAGATTACTATATCGACG,1.01 log2 normalized fluorescence
10,CCGGCTGACCAAGTGTATTAATAGCTAAGATTACTATATCGACG,0.214 log2 normalized fluorescence
11,CCGGCGTCCACGTGGTATTAATAGCTAAGATTACTATATCGACG,0.808 log2 normalized fluorescence
12,CCGGCTGAACCAACGTATTAATAGCTAAGATTACTATATCGACG,0.302 log2 normalized fluorescence
13,CCGGCTGATATGACGTATTAATAGCTAAGATTACTATATCGACG,0.0181 log2 normalized fluorescence
14,CCGGCTGAAAGAGTGTATTAATAGCTAAGATTACTATATCGACG,0.0309 log2 normalized fluorescence
15,CCGGCTGAGGACGAGTATTAATAGCTAAGATTACTATATCGACG,-0.00251 log2 normalized fluorescence
16,CCGGCTGAATTACCGTATTAATAGCTAAGATTACTATATCGACG,0.041 log2 normalized fluorescence
17,CCGGCTGACACGTGGTTTTAATAGCTAAGATTACTATATCGACG,0.795 log2 normalized fluorescence
18,CCGGCCGACAGCCGGTTTTAATAGCTAAGATTACTATATCGACG,-0.0407 log2 normalized fluorescence
19,CCGGCTTACACGTGGTTTTAATAGCTAAGATTACTATATCGACG,0.721 log2 normalized fluorescence
20,CCGGCTGAAAGGTCGTATTAATAGCTAAGATTACTATATCGACG,0.0812 log2 normalized fluorescence
21,CCGGCTGAGCTCCCGTATTAATAGCTAAGATTACTATATCGACG,0.0359 log2 normalized fluorescence
22,CCGGCATTCACGTGGTATTAATAGCTAAGATTACTATATCGACG,0.958 log2 normalized fluorescence
23,CCGGCGGACACGAGGTATTAATAGCTAAGATTACTATATCGACG,0.562 log2 normalized fluorescence
24,CCGGCAGACACGTGATCTTAATAGCTAAGATTACTATATCGACG,0.751 log2 normalized fluorescence
25,CCGGCTGAAATAGTGTATTAATAGCTAAGATTACTATATCGACG,0.0457 log2 normalized fluorescence
26,CCGGCAACCACGTGGTATTAATAGCTAAGATTACTATATCGACG,0.742 log2 normalized fluorescence

row,Sequence,binding signal
1,CCGGCTGATCCCGCGTATTAATAGCTAAGATTACTATATCGACG,0.218 log2 normalized fluorescence
2,CCGGCCGACACCTGTTATTAATAGCTAAGATTACTATATCGACG,0.432 log2 normalized fluorescence
3,CCGGCTAACACGTGATATTAATAGCTAAGATTACTATATCGACG,0.646 log2 normalized fluorescence
4,CCGGCAGCCACGTTGTATTAATAGCTAAGATTACTATATCGACG,0.643 log2 normalized fluorescence
5,CCGGCTGAGCCAATGTATTAATAGCTAAGATTACTATATCGACG,0.00395 log2 normalized fluorescence
6,CCGGCATGCACGTGGTATTAATAGCTAAGATTACTATATCGACG,0.877 log2 normalized fluorescence
7,CCGGCTGACACGCGAGATTAATAGCTAAGATTACTATATCGACG,0.438 log2 normalized fluorescence
8,CCGGCTGCCACGTGATATTAATAGCTAAGATTACTATATCGACG,0.881 log2 normalized fluorescence
9,CCGGCTGCCATGTGGTTTTAATAGCTAAGATTACTATATCGACG,0.633 log2 normalized fluorescence
10,CCGGCCGCCACGTGGTATTAATAGCTAAGATTACTATATCGACG,0.88 log2 normalized fluorescence
11,CCGGCTGAAGGACTGTATTAATAGCTAAGATTACTATATCGACG,0.0114 log2 normalized fluorescence
12,CCGGCTGAAGGGCAGTATTAATAGCTAAGATTACTATATCGACG,-0.0227 log2 normalized fluorescence
13,CCGGCAGGCACGTGGTATTAATAGCTAAGATTACTATATCGACG,0.815 log2 normalized fluorescence
14,CCGGCTCGCACGTGGTATTAATAGCTAAGATTACTATATCGACG,0.665 log2 normalized fluorescence
15,CCGGCACACACGTGGTATTAATAGCTAAGATTACTATATCGACG,0.804 log2 normalized fluorescence
16,CCGGCTGAGGGTAGGTATTAATAGCTAAGATTACTATATCGACG,0.0237 log2 normalized fluorescence
17,CCGGCTGAAATGCCGTATTAATAGCTAAGATTACTATATCGACG,0.0989 log2 normalized fluorescence
18,CCGGCTGACTGTGAGTATTAATAGCTAAGATTACTATATCGACG,0.00564 log2 normalized fluorescence
19,CCGGCTGAGCAGCGGTATTAATAGCTAAGATTACTATATCGACG,0.0954 log2 normalized fluorescence
20,CCGGCTTACACGTGGCGTTAATAGCTAAGATTACTATATCGACG,0.878 log2 normalized fluorescence
21,CCGGCCTCCACGTGGTATTAATAGCTAAGATTACTATATCGACG,0.737 log2 normalized fluorescence
22,CCGGCCATCACGTGGTATTAATAGCTAAGATTACTATATCGACG,0.764 log2 normalized fluorescence
23,CCGGCTGATCAAGGGTATTAATAGCTAAGATTACTATATCGACG,0.0432 log2 normalized fluorescence
24,CCGGCTGACACGTGGGATTAATAGCTAAGATTACTATATCGACG,0.669 log2 normalized fluorescence
25,CCGGCTGACACGTGGCGTTAATAGCTAAGATTACTATATCGACG,0.519 log2 normalized fluorescence
26,CCGGCTGACACGTTGCATTAATAGCTAAGATTACTATATCGACG,0.792 log2 normalized fluorescence
